# Results filed as inconclusive are left out. Calls of active or inactive are those of the source. How the source made its calls: active means hit-call score of the fitted dose curve at least 0.9, where 1 is the maximum; inconclusive means response in the unintended direction; inactive means score below 0.9.
# Tested on: rat Monoamine Oxidase, MAO-A, Peripheral (MAOAP), gene 29253
# Assay: NVS_ENZ_rMAOAP: NovaScreen (NVS) Enzymatic Assay for rat Monoamine Oxidase, MAO-A, Peripheral (MAOAP) (AID 2283237)
# Method: NVS_ENZ_rMAOAP is a biochemical, single-readout assay that uses extracted gene-proteins from Rat liver mitochondrial membranes in a tissue-based cell-free assay. Measurements were taken 1.17 hours after chemical dosing in a 96-well plate.NVS_ENZ_rMAOAP is one of one assay component(s) measured or calculated from the NVS_ENZ_rMAOAP assay. It is designed to make measurements of enzyme activity, a form of enzyme reporter, as detected with scintillation counting signals by Lysate-based radiodetection technology.Data from the assay component NVS_ENZ_rMAOAP was analyzed into 1 assay endpoint. This assay endpoint, NVS_ENZ_rMAOAP, was analyzed in the positive analysis fitting direction relative to DMSO as the negative control and baseline of activity. Using a type of enzyme reporter, loss-of-signal activity can be used to understand changes in the enzymatic activity as they relate to the gene Maoa. Furthermore, this assay endpoint can be referred to as a primary readout, because this assay has produced multiple assay endpoints where this one serves a enzymatic activity function. To generalize the intended target to other relatable targets, this assay endpoint is annotated to the oxidoreductase intended target family, where the subfamily is monoamine oxidase.
# Binding assays used specific radioligands (tritiated, iodinated) with non-radioactive competitive displacement ligands in agonist or antagonist protocols (as indicated) and various reference compounds and inhibitors to titrate specific binding to receptors and transporters. Most enzyme assays (CYPs, kinases, phosphatases, proteases, HDACs) used recombinant protein and specific substrates (fluorescence mostly, some colorimetric and radioactive) and inhibitors, followed by a biochemical separation of substrate and product. All assays for the biochemical HTS were initially run in duplicate at a single concentration (10 uM for CYP450 assays and 25 uM for all others). […] Each assay was run with positive and negative controls, and concurrent controls on every plate. The follow-up (secondary) screen tested active chemical-pairs in concentration series, as well as a few additional assays not tested in the primary screen, some selected negative inactives, and several cases re-run in the concentration series for confirmatory purposes.
Compound,outcome,AC50
CC(C)(C)OOC(C)(C)CCC(C)(C)OOC(C)(C)C,inactive,
[Cl-].[Cl-].[Hg+2],,3.19 µM (active)
O=C(N[C@H](c1ccccc1)[C@@H]1CN2CCC1CC2)c1c(Cl)ccc(C(F)(F)F)c1Cl,,50.6 µM (active)
Nc1ccc(N=Nc2ccccc2)cc1,,18.3 µM (active)
CC(C)(O)c1cnn2c(-c3ccc(F)c(-c4c(F)cccc4C#N)c3)cnc2n1,inactive,
Oc1ccc2ccc3cccc4ccc1c2c34,,1.18 µM (active)
CCN(CC)CCO,inactive,
CN(C)c1ccc(C(=O)c2ccc(N(C)C)cc2)cc1,,7.24 µM (active)
CCOc1cccc(C2(N3CCN(c4ccccc4)CC3)CCC(C)CC2)c1 (stereo not given),,13.7 µM (active)
Nc1ccc([N+](=O)[O-])cc1,,16.7 µM (active)
